ATG4B inhibitor = blocks human ATG4B protease cleavage of LC3 substrate. inhibition, % at 8.33 µM. AID 504462. ATG4B cleavage of LC3-PLA2, NBD-HPC fluorescence, 1 h. Q9Y4P1. 340,000 compounds, 0.51% hits; in the data active = inhibition above about 40%
PAFAH1B2 FP inh = blocks human PAF acetylhydrolase 1b catalytic subunit 2; P68402; inhibition, % at 3.39 µM; recombinant PAFAH1B2, FP-rhodamine activity probe, fluorescence polarization; AID 492953; 340,000 compounds, 1.2% hits;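 active = inhibition above the mean of all tested compounds plus 3 SD, cut at about 24% in these data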;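 also: 0% = enzyme with DMSO and 100% = wells lacking PAFAH1B2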
Target sequence (P68402 whole entry, looked up): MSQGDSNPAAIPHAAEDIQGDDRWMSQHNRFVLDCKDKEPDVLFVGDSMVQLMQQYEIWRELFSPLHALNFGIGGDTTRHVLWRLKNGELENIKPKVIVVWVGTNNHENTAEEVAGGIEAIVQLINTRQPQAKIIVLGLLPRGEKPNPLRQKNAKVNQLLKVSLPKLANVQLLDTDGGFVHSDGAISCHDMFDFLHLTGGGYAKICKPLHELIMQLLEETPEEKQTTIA
pPAFAH inh = pPAFAH (human) enzyme inhibition. Q13093. recombinant pPAFAH, FP-rhodamine probe fluorescence polarization. inhibition, % at 3.39 µM. 330,000 compounds, 1.5% hits. AID 463082;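 active = inhibition above the mean inhibition across the screen plus 3 SD, cut at about 25% in these data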;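 also: inhibitors block binding of the rhodamine activity-based probe so polarization drops; 0% = enzyme with DMSO and 100% = wells lacking pPAFAH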
PAFAH2 inh = inhibitors of human PAFAH2. Q99487. recombinant PAFAH2, FP-rhodamine activity probe, fluorescence polarization. inhibition, % at 3.39 µM. 340,000 compounds, 0.99% hits. AID 492956;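 active = inhibition above the mean over all tested compounds plus 3 SD, cut at about 30% in these data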;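 also: inhibitors block probe labeling of enzyme so polarization drops; 0% = enzyme with DMSO and 100% = wells lacking PAFAH2 protein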
PAFAH1B3 inh = blocks human PAF acetylhydrolase 1B catalytic subunit 3; recombinant PAFAH1B3, FP-rhodamine probe, fluorescence polarization; inhibition, % at 3.39 µM; 340,000 compounds, 0.28% hits; AID 492972;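 active = inhibition above the screen-wide average of all tested compounds plus 3 SD, cut at about 25% in these data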;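 also: 0% = enzyme with DMSO only and 100% = wells lacking PAFAH1B3 protein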
Target sequence (Q15102 whole entry, looked up): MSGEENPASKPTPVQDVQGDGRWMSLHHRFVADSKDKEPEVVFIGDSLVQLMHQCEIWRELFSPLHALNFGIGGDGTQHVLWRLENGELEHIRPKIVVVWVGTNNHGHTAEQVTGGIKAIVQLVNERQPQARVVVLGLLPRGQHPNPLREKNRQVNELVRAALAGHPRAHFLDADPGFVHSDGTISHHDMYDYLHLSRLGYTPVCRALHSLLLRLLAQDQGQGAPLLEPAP
DAGLB inhibitor = diacylglycerol lipase beta (human) inhibition; Q8NCG7; HEK293T DAGLB membrane lysate, EnzChek fluorogenic substrate; inhibition, % at 5.17 µM; 340,000 compounds, 0.059% hits; AID 504411; in the data active = inhibition above about 34%;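 also: 0% = enzyme with vehicle and 100% = wells lacking enzyme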
PAFAH2 confirm = PAFAH2 (human) inhibition, confirmed. inhibition, % at 3.39 µM. shares compounds with PAFAH2 inh. AID 493030. 2,300 compounds, 65% hits. recombinant PAFAH2, FP-rhodamine activity probe, fluorescence polarization;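 active = mean inhibition over three repeats above a set limit taken from the earlier primary screen, cut at about 30% in these data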;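 also: inhibitor blocks binding of rhodamine activity probe so polarization falls; 0% = enzyme with DMSO and 100% = wells lacking PAFAH2 protein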
Active calls of the source: *; / = no result shown. Sampled rows, rich in hits. Any-hit rate of the full collection: about 3%.

SMILES | ATG4B inhibitor | PAFAH1B2 FP inh | pPAFAH inh | PAFAH2 inh | PAFAH1B3 inh | DAGLB inhibitor | PAFAH2 confirm
O=C(COC(=O)CC1CC2CCC1C2)NCc1ccc(F)cc1 (stereo not drawn) | -1.0 | 14.5 | 22.2 | 50.2* | 15.6 | -3.6 | 39.1*
Cc1ccc(S(=O)(=O)N2CCCCC2)cc1NC(=O)COC(=O)c1cccn1C | -10.4 | 6.2 | 5.9 | 39.2* | -1.0 | -1.1 | 31.7*
N#Cc1ccc(Cl)cc1NC(=O)COC(=O)c1cccc(S(=O)(=O)N2CCOCC2)c1 | -6.3 | 2.7 | 1.3 | 45.8* | 1.1 | -3.7 | 37.9*
CC(C)CNC(=O)C1Nc2ccc(C(F)(F)F)cc2C2C=CCC12 (stereo not drawn) | -8.2 | 8.3 | 8.3 | 4.3 | 18.1 | 0.6 | /
CC(NC(=O)COC(=O)Cc1ccc(Cl)cc1)c1ccccc1 (stereo not drawn) | 0.9 | 12.4 | 12.9 | 3.7 | -2.8 | -4.2 | /
O=c1oc2ccccc2c(N2CCOCC2)c1[N+](=O)[O-] | 1.6 | -1.6 | 0.1 | 3.4 | 8.6 | 0.4 | /
CCN(CC)C(=O)CSc1nc2c(sc(=S)n2-c2ccccc2OC)c(=O)n1-c1ccccc1 | -13.4 | 1.1 | 8.2 | 38.2* | -1.9 | -1.4 | 9.3
COC1=C(Nc2ccc(O)cc2)C(=O)c2ccccc2C1=O | -5.8 | 6.0 | 10.7 | -3.9 | 3.7 | 7.6 | /
O=C(OCc1nc2ccccc2[nH]1)C12CC3CC(CC(C3)C1)C2 | 3.5 | 9.0 | 2.4 | 56.7* | -6.7 | -5.5 | 49.3*
COc1ccc(COC(=O)C2=C(C)NC(=O)NC2c2ccccc2)cc1 (stereo not drawn) | -6.8 | 5.3 | 10.1 | 0.5 | 5.2 | 2.3 | /
CN(Cc1ccccc1)C(=O)CCCn1c(=O)c2cccn2c2cccnc21 | -2.3 | 10.5 | 1.7 | -0.1 | 2.6 | -4.8 | /
O=C(NCC1CCCO1)C(Cc1ccccc1)N1C(=O)C2C3C=CC(C4CC34)C2C1=O (stereo not drawn) | 12.4 | 2.2 | 0.4 | 42.5* | 4.9 | 0.7 | 26.0
COc1cc(CNC[C@H]2O[C@@H](n3cc(C)c(=O)[nH]c3=O)C[C@@H]2O)ccc1OCc1cccc(Cl)c1 | / | / | / | / | / | -3.4 | /
CC(=O)Nc1ccc(NC(=O)CCCn2cnc3ccccc3c2=O)cc1 | -4.2 | 7.0 | -7.8 | 0.0 | 8.9 | -1.9 | /
CC(C)(C)c1ccc(CSc2nnc(-c3ccccn3)n2Cc2ccco2)cc1 | 30.5 | 12.1 | 2.5 | 3.4 | -1.3 | -5.5 | /
COc1ccc(C(=O)OCC(=O)Nc2cc(C)on2)c(OC)c1OC | -10.4 | 2.4 | 3.1 | 67.6* | 2.0 | -3.3 | 64.7*
Cc1cnc(C(=O)N2CCN(S(=O)(=O)c3ccc(F)c(F)c3F)CC2)cn1 | -4.9 | 8.1 | 1.0 | 6.7 | -1.5 | 0.9 | /
Cc1cc(NC(=O)COC(=O)c2cc3c(s2)CCC(C)C3)no1 (stereo not drawn) | -11.6 | 5.0 | -2.0 | 29.9* | 4.9 | -5.2 | 27.8
COc1ccccc1NS(=O)(=O)c1ccc(O)c(C(=O)OCC(=O)N2CCc3ccccc32)c1 | -4.6 | 9.6 | 19.6 | 44.8* | 1.0 | 2.3 | 28.1
Cc1cc(C)n2nc(CC(=O)NNC(=O)c3ccccc3Cl)nc2n1 | 13.1 | -3.2 | 1.7 | -1.2 | 2.6 | 0.1 | /
C/C=C/C(=O)OCC(=O)Nc1ccc(SC(F)F)cc1 | -6.4 | 2.9 | -0.6 | 55.7* | 1.4 | 0.1 | 47.8*
CS(=O)(=O)c1ccccc1C(=O)N(CCC1=CCCCC1)c1c(N)n(Cc2ccccc2)c(=O)[nH]c1=O | 1.0 | 0.9 | 7.9 | 1.2 | -0.5 | 1.1 | /
Cc1ccc(N=Nc2c(O)ccc3n[nH]nc23)cc1 | 3.4 | 7.9 | / | 30.3* | 1.6 | 14.6 | 23.4
CCN(CC)S(=O)(=O)c1ccc(/C=C/C(=O)OCC(=O)Nc2cccc3ccccc23)cc1 | -5.4 | -0.8 | 20.8 | 52.7* | -7.3 | -0.5 | 62.1*
COc1ccccc1NC(=O)COC(=O)/C=C/c1ccc(OC)c(OC)c1 | -13.9 | 5.4 | 3.6 | 37.0* | 8.0 | 0.0 | 21.8
Cc1ccc(NC(=O)COC(=O)c2ccc3c(c2)OCCO3)cc1 | 3.8 | -3.3 | 9.1 | 85.9* | 7.9 | -4.2 | 84.8*
CSc1ccc(C=NNc2ccc(S(=O)(=O)Nc3ccccc3C(=O)O)cc2[N+](=O)[O-])cc1 | -2.3 | 8.9 | 22.3 | 19.7 | 14.4 | 11.2 | /
